# In the library only some 4.7% were active in any assay of this set; here they are far more common.
# D1 ag: activates the human D1 dopamine receptor; activation, % at 2 µM; 360,000 compounds, 1% hits; AID 504660; P21728; HEK293 T-REx D1 cells, calcium flux, agonist mode; further: 0% is about no effect
# Target sequence (P21728 whole entry, looked up): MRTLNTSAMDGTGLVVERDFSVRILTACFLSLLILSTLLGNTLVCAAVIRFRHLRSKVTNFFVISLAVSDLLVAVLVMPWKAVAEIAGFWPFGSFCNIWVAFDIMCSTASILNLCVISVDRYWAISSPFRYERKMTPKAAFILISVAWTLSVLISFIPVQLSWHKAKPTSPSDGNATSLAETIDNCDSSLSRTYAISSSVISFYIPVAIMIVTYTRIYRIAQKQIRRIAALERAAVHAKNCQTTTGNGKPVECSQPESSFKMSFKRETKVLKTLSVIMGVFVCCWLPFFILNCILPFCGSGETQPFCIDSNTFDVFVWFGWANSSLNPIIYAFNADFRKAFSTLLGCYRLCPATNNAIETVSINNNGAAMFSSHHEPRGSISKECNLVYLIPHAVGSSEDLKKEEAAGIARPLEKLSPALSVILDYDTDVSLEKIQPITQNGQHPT
#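 Agonism was scored from calcium flux recorded over 180 s (1 read/s) after pintool compound addition, following a 10-cycle baseline. Cells were inducible force-coupled HEK293 TREx D1, plated overnight at 30 C and loaded with no-wash calcium dye.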
# TRHR PAM: allosterically enhances the human TRH receptor | TRHR cells, fluo-8 calcium fluorescence, EC20 TRH enhancement | enhancement, % at 2 µM | 360,000 compounds, 0.66% hits | AID 493056; in the data active means enhancement above about 30%; further: 0% is about no effect
#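 Enhancer read-out: after compound pinning and an initial kinetic agonist-mode read, an EC20 of TRH (10 nM final) was injected and fluo-8 calcium signal (Ex 480/Em 530) followed at 1 s/cycle for 100 cycles in TRHR-expressing cells.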
# D1 antagonist: human D1 dopamine receptor antagonism; activity change, negative = inhibition, % at 10 µM; HEK293 TREx D1 cells, calcium flux, dopamine EC80; active compounds read low; 360,000 compounds, 3.2% hits; P21728; in the data active means activity change below about -30%; further: on the % scale 0 is the no-effect control and ±100 the full control effect
#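 HEK293 T-REx cells expressing inducible, force-coupled D1 receptor; no-wash Ca dye, 30–90 min RT. Cmpd → 180 s read at 1 Hz → EC80 DA → 180 s read.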
# TRHR ag: activates the human TRH receptor. P34981. TRHR cells, calcium flux fluo-8, FDSS agonist mode. activation, % at 2 µM. 360,000 compounds, 0.18% hits. AID 493084; further: 0% is about no effect
#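 TRHR-expressing cells loaded with fluo-8 calcium dye; 23 nL library compound pin-transferred, kinetic FDSS fluorescence (Ex 480/Em 530) recorded about 180 s for agonist-induced calcium release, before a 10 nM TRH EC20 addition for potentiator mode.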
# D1 PAM: human D1 dopamine receptor positive modulation. P21728. HEK293 TREx D1 cells, calcium flux, dopamine EC20 potentiation. potentiation, % at 10 µM. 360,000 compounds, 0.036% hits; in the data active means potentiation above about 30%; further: 0% is about no effect
# Starred values were filed as active, the others as inactive; · = no result shown. Unless noted, no stated cut-off is given here; in the data, active means activation above about 30%; inactive means the rest.
SMILES,D1 ag,TRHR PAM,D1 antagonist,TRHR ag,D1 PAM
COc1ccc2[nH]c3c(NCc4ccco4)ncnc3c2c1,3,1,-17,0,-5
COc1ccc(OCc2cc(C(=O)NCc3nc(C)cs3)no2)c(Cl)c1,17,17,-35*,2,8
S=C(NCCCN1CCOCC1)N1CCN(c2nc(-c3ccc(Cl)cc3)cs2)CC1,1,-4,-55*,0,-2
CCS(=O)(=O)N1CC(=O)N(c2ccc(C)c(C)c2)C(C)(C(=O)NC2CCCCC2)C1 (stereo not given),-3,42*,-20,0,1
CCOC(=O)C1CCN(C(=O)Cn2c(-c3cccs3)cc3cc(Cl)ccc32)CC1,1,5,-26,0,-2
CCCN(CCC)CC(O)Cn1cc(/C=C/C(=O)c2cccs2)c2ccccc21 (stereo not given),94*,9,-21,8,-6
Cc1cc(C)cc(OC(C)C(=O)Nc2c(C(=O)c3ccccc3)oc3ccccc23)c1 (stereo not given),2,-7,1,2,-4
COC(=O)c1scc(S(=O)(=O)C(C)(C)C)c1N,4,2,-37*,0,-1
Cc1ccc(-c2ccc(S(=O)(=O)NCC3CCCO3)cc2)cc1 (stereo not given),8,-2,-32*,-1,-6
Cc1ccccc1C(=O)Nc1c(C(=O)N(CCN(C)C)Cc2ccco2)oc2ccccc12,10,-3,-11,1,-5
Cc1cc(N2CCN(C)CC2)nc2ccc(NC(=S)N3CCN(c4cccc(Cl)c4)CC3)cc12,0,-3,3,0,-4
CN(C)S(=O)(=O)N1CCC(Oc2cccc(C(=O)NC3CCCCCC3)c2)CC1,14,-3,-32*,0,-7
Cc1nn(-c2ccc(N3CCCC3)nn2)c(C)c1CCC(=O)Nc1ccc(F)cc1F,-1,1,-12,0,-6
CCC(=O)c1ccc(OCC(O)Cn2nnc3ccccc32)cc1 (stereo not given),3,3,24,0,-2
Cc1cccc(NC(=O)c2sc3nc(-c4ccccc4)cn3c2C)c1C,6,8,5,0,-2
COc1ccc(-c2nc(-c3ccccc3OC)no2)cc1OC,7,-8,-36*,0,0
O=S(=O)(c1ccc2c(c1)OCCO2)N1CCN(S(=O)(=O)c2cc(F)c(Br)cc2F)CC1,1,-4,1,-2,3
COc1cc2c(cc1OC)[C@@H]1Cc3ccc(OC)c(OC)c3CN1CC2,2,-3,-53*,1,-6
CCOc1cccc(CNC(=O)c2ccc(N3CCCC3)c(NC(=O)NCc3ccc(F)cc3)c2)c1,3,0,-35*,-1,-1
CCOC(=O)N1CCN(C(=O)CNS(=O)(=O)c2cccs2)CC1,2,-4,5,0,6
COc1cc(NC(=O)c2nc3cc(C)c(C)cc3n(C)c2=O)cc(OC)c1OC,12,-1,15,0,1
CC1OC23CCCCC2C(C#N)(C(=N)O3)C1(C#N)C#N (stereo not given),-1,3,-43*,1,-4
Cc1ccc(OCC(=O)NCCNC(=O)c2cnccn2)cc1C,39*,2,-7,-1,-3
C/C(=N\N=C(N)N)c1cc(Cl)ccc1Cl,11,4,-45*,0,-13
CC(=O)n1c(-c2ccccc2)c(CO)c2ccccc21,-1,-2,-1,-1,-7
SMILES,D1 ag,TRHR PAM,D1 antagonist,TRHR ag,D1 PAM
O=C(NCc1ccc2c(c1)CCN2C(=O)c1ccccc1)Nc1cccc(C(F)(F)F)c1,2,-5,-43*,0,-3
Cc1cccc(NC(=O)C(Cc2ccccc2)n2cccc2)c1C (stereo not given),8,14,-5,0,-4
CCOc1ccccc1N1CCN(C(=O)Nc2cccc(Cl)c2)CC1,12,8,-12,1,-5
Cc1ccc(-c2c(C(=O)N/N=C/c3cccc(Cl)c3)nnn2-c2nonc2N)cc1,16,9,-6,-2,-3
CCN(C(=O)COC(=O)c1ccc(OCc2c(C)noc2C)cc1)c1ccccc1,2,1,7,0,3
Cc1ccc(/C=C2\Sc3ccccc3C2=O)s1,4,-5,-13,1,-1
CCc1ccc(CNC(=O)CN2C(=O)c3cccnc3Oc3ccc(C)cc32)cc1,-1,3,16,-1,-2
O=C(/C=C/c1ccc(Cl)cc1Cl)NC(=S)Nc1ccccn1,3,1,-44*,1,-6
O=[N+]([O-])c1ccccc1-c1ccc(CN2CCN(c3ccccc3)CC2)o1,0,-5,-33*,0,-9
CCN(CC)S(=O)(=O)c1cc(C(=O)N(C)CC(=O)Nc2ccc(Cl)cc2)ccc1Cl,5,3,-33*,1,-4
CCOc1nc(NCCC2=CCCCC2)nc(N2CCOCC2)n1,0,14,9,0,-3
O=C(Cn1cc(C(F)(F)F)ccc1=O)N1CCN(S(=O)(=O)c2ccccc2)CC1,1,40*,-4,-1,0
CCC(Sc1nnc2c3ccccc3n(CC)c2n1)C(=O)Nc1ccc(NC(C)=O)cc1 (stereo not given),-2,10,-18,0,-6
COc1ccc(CNC(=O)c2cc(-c3ccc(C)c(C)c3)n[nH]2)cc1,2,0,-9,0,-5
O=C(Nc1ccc(F)cc1F)N1CCc2c(sc3c2CCCC3)C1c1ccc(F)cc1 (stereo not given),3,1,7,2,0
CCOC(=O)c1oc2c(c1C)-c1nn(Cc3cccc(Cl)c3)cc1CC2,16,-4,0,1,-2
COc1ccc(C(=O)c2oc3ccccc3c2NC(=O)c2cc(=O)c3ccc(C)cc3o2)cc1Cl,3,13,7,1,0
CCOc1ccccc1OCC(=O)OCC(=O)NNC(=O)c1ccc([N+](=O)[O-])cc1,6,30*,-16,0,-3
O=C(Nc1c(C(=O)N2CCN(c3ccc(F)cc3)CC2)oc2ccccc12)c1c(F)cccc1F,2,23,-59*,-2,-5
COc1ccccc1-c1cc(C2CC2)nc(N)c1C#N,3,6,11,-1,0
O=C(Nc1ccc2c(c1)OCCO2)C1CCCN(S(=O)(=O)c2cccc3nsnc23)C1 (stereo not given),0,19,-36*,0,38*
COc1ccccc1C(CNC(=O)CNC(=O)c1ccccc1Cl)N1CCCC1 (stereo not given),3,2,-45*,2,-2
O=C(c1cccc(Cl)c1)N(Cc1ccco1)Cc1ccccc1Cl,7,-8,-4,1,-1
Cc1c(-c2nsc(NC(=O)c3ccccc3)n2)nnn1-c1ccc(C(F)(F)F)c(Cl)c1,4,7,5,1,1
CCN(CC)CCNC(=O)c1cc2c(=O)n(C)c3cc(Cl)ccc3c2s1,1,5,4,-1,2
Cc1nn(Cc2ccc(C(=O)NN)cc2)c(C)c1Cl,2,8,-44*,0,4
CCN(Cc1cnn(C)c1)C(=O)c1ccc(OC2CCN(S(=O)(=O)N(C)C)CC2)cc1,9,9,-42*,-2,-5
Cc1cc(C(=O)N2CCN(c3ccc([N+](=O)[O-])cc3)CC2)no1,12,4,-26,0,-1
CCOc1ccc(OCC(=O)Nc2c(C(=O)Nc3ccc(C)cc3)oc3ccccc23)cc1,1,2,4,1,-1
CCN(CC)C(=O)c1ccc2c(c1)N(Cc1ccc(C(F)(F)F)cc1)C(=O)c1ccccc1S2,4,-9,8,1,0

# Screening results deposited in PubChem by National Center for Advancing Translational Sciences (NCATS).
